Assay results: the OligoGym collection

Legend:
Experiment in all cases: pooled miR-30 sensor sort-seq; sequence = guide strand
Settings in all cases: shRNA
HMOX1 = molecular target: HMOX1
HMGN1 = molecular target: HMGN1
HMGB2 = molecular target: HMGB2
HLA-DRA = molecular target: HLA-DRA
HOXA6 = molecular target: HOXA6
HNRNPU = molecular target: HNRNPU
HOOK2 = molecular target: HOOK2
HNRNPL = molecular target: HNRNPL
Note: reference of the scale not given here.

TCATGAACTCAGCATTCTCTGC
sensor-assay potency score (higher = more potent) (HMOX1): -0.85

TTGAGCAGGAACGCAGTCTTGG
sensor-assay potency score (higher = more potent) (HMOX1): -0.286

AAGATTTATCCTTCGCTGCTGC
sensor-assay potency score (higher = more potent) (HMGN1): -0.0749

TTCTTCTTGTGCTCTTCCCGGC
sensor-assay potency score (higher = more potent) (HMGB2): -0.526

TATAAAAACAACAGAACACAAC
sensor-assay potency score (higher = more potent) (HMOX1): -1.08

TTTAGCTTAGCTGCTTTCTGTT
sensor-assay potency score (higher = more potent) (HMGB2): -0.377

TTGAACTTGGTGGCACTGGCAA
sensor-assay potency score (higher = more potent) (HMOX1): -0.865

TTCTTCTTCTTTGAGCCTGTTG
sensor-assay potency score (higher = more potent) (HMGB2): -0.484

AAACACAAGACACAACATCTTT
sensor-assay potency score (higher = more potent) (HMOX1): -0.747

TTGATAAAAATATTCCTCTGGA
sensor-assay potency score (higher = more potent) (HMGN1): 0.157

TTTCTTCTTGTGCTCTTCCCGG
sensor-assay potency score (higher = more potent) (HMGB2): -1.12

TACCAAAAAATAAACAACCAGC
sensor-assay potency score (higher = more potent) (HMGN1): -1.01

TTCGCTTCCACTTTTGCAGGAG
sensor-assay potency score (higher = more potent) (HMGN1): 0.413

TTCTGCTGCATTGCTTTTGCGC
sensor-assay potency score (higher = more potent) (HLA-DRA): -0.581

TTGGTTAGCCACTTCGGCCTGT
sensor-assay potency score (higher = more potent) (HMGN1): 0.684

TACAGCAACTGTCGCCACCAGA
sensor-assay potency score (higher = more potent) (HMOX1): -0.902

TTCAAACTTCGACTTCTCCTTT
sensor-assay potency score (higher = more potent) (HMGB2): 0.655

TTTAGTTTCTTGGTTAGCCACT
sensor-assay potency score (higher = more potent) (HMGN1): -0.724

TAGGATATAAAAACTAACCCCC
sensor-assay potency score (higher = more potent) (HMGN1): -0.107

ATTGATGAGCTTGTTTTCCTTT
sensor-assay potency score (higher = more potent) (HOXA6): 0.0267

TTGAGTAACTACCACGGCCAGG
sensor-assay potency score (higher = more potent) (HNRNPU): -1.38

TTTGCTTCTTAAAACCTGCCAC
sensor-assay potency score (higher = more potent) (HNRNPU): 0.467

TTTCATCAAACTTTTCTCCATA
sensor-assay potency score (higher = more potent) (HNRNPU): -0.817

TCACTTAGGAAATAGTACCTGC
sensor-assay potency score (higher = more potent) (HOOK2): -0.233

TTCCATGGTCTGCATGACCATG
sensor-assay potency score (higher = more potent) (HOOK2): -1.55

ATGGTCTGCATGACCATGCGGG
sensor-assay potency score (higher = more potent) (HOOK2): -1.25

TTGTACTGCTGCTCGGGAGAAA
sensor-assay potency score (higher = more potent) (HOXA6): -0.818

TTAAGGTTAAGTAAGCCTCTAC
sensor-assay potency score (higher = more potent) (HNRNPL): 0.152

TACTAGGCTCCGTAAGACCATC
sensor-assay potency score (higher = more potent) (HOOK2): -1.58

TGTACTTCCGGTCGGCGCCTTC
sensor-assay potency score (higher = more potent) (HOXA6): -0.845
